Test results published in PubChem BioAssay (NCATS).
Records with an inconclusive call do not appear. Calls of active or inactive are those of the source. Unless noted, calls come from the whole dose curve.

Tests used:
[1] = Cell Viability - BJ (AID 421); details: BJ fibroblast viability, qHTS;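 note: potency is the fitted concentration of half-maximal effect; cells exposed to compound for 40 hours at 37 °C before readout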
How it was run: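 Cytotoxicity as drop in intracellular ATP (CellTiter-Glo, 20 min RT) after 40 hr compound exposure of BJ fibroblasts at 37 °C. Titrations scaled between DMSO and 100 uM tamoxifen, Hill-fitted for AC50.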

[2] = Cell Viability - Jurkat (AID 426;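 active = dose-dependent loss of cell ATP signal giving a full or clear fitted curve, ranked by lower potency value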;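 note: potency is the fitted concentration of half-maximal effect; cells exposed to compound for 40 hours at 37 °C before ATP read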); details: qHTS
How it was run: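 Seed 5000 Jurkat E6-1 cells/well; add compound; incubate 40 hr at 37 °C; add CellTiter-Glo; wait 20 min at room temperature; read luminescence. Fit concentration-response with Hill equation for AC50.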

[3] = Cell Viability - HepG2 (AID 433); details: qHTS;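 note: potency is the fitted concentration of half-maximal effect; cells exposed to compound for 40 hours; potency for ATP loss meaning cytotoxicity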
How it was run: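 Cytotoxicity read as ATP loss (CellTiter-Glo luminescence) after 40 hr compound exposure of HepG2, 1500 cells/well, 37 °C. AC50 by Hill equation; 0% set by DMSO, 100% inhibition by 100 uM tamoxifen.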

[4] = Cell Viability - MRC5 (AID 434); details: MRC5 lung fibroblast viability, qHTS;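 note: potency is the fitted concentration of half-maximal effect; cells exposed to compound for 40 hours at 37 °C; potency reflects cytotoxicity seen as loss of intracellular ATP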
How it was run: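 qHTS cytotoxicity in human lung fibroblast MRC5 cells; 40 hr treatment, 37 °C; cellular ATP by luciferase luminescence; DMSO = 0%, 100 uM tamoxifen = 100% inhibition; Hill-fit AC50.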

[5] = Cell Viability - SK-N-SH (AID 435); details: SK-N-SH neuroblastoma cell viability qHTS; note: potency is the fitted concentration of half-maximal effect
How it was run: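 qHTS cytotoxicity: CellTiter-Glo ATP luminescence after 40 h compound exposure of human neuroblastoma SK-N-SH cells at 37 °C. AC50 derived by Hill-equation fitting, with DMSO as basal and 100 uM tamoxifen as full inhibition.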

[6] = target: Mitogen-activated protein kinase 10 (Mus musculus) (UniProt Q61831); assay: JNK3 AlphaScreen Assay (AID 530; active = well fitted curve in either direction with a large enough effect, not every such curve was filed as active;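 note: kinase came from lysate of stimulated human HepG2 cells; signal reports phosphorylation of biotinylated GST-cJun 1-79 at Ser73 with 10 µM ATP; % is set by controls: 0 for no effect and ±100 for the full control effect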); details: JNK3 lysate, c-Jun phosphorylation; series mostly up to 57.1 µM
How it was run: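 Room-temperature AlphaScreen kinase assay; pre-activated HepG2 lysate as JNK3 source, biotin-GST-cJun(1-79) substrate, 10 uM ATP, compound 15 min preincubation.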

[7] = Cell Viability - N2a (AID 540; active = well fitted curve in the direction sought with a large enough effect; an effect the other way counts as inactive or inconclusive;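 note: plate controls were DMSO alone for no effect and tamoxifen control for full effect; nearly all actives have a fitted effect of over 45% in size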); details: N2a mouse neuroblastoma cell viability; activity change, negative = cytotoxicity: at 92.2 µM (top of the series)
How it was run: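 First, 1500 N2a cells per well incubate 5 hr at 37 °C; next, compounds are added and incubated 40 hr at 37 °C; finally CellTiter-Glo is added and luminescence read after 20 min, with AC50 derived by Hill modeling.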

[8] = Cell Viability - NIH 3T3 (AID 541; active = well fitted curve in the direction sought with a large enough effect; an effect the other way counts as inactive or inconclusive;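 note: cells exposed to compound for 40 hours; plate controls were DMSO alone for no effect and tamoxifen positive control for full effect; nearly all actives have a fitted effect of over 25% in size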); details: NIH 3T3 cell viability, qHTS; activity change, negative = cytotoxicity: at 92.2 µM (top of the series)
How it was run: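 AC50 values reflect concentration-dependent loss of intracellular ATP in NIH 3T3 cells after 40 hr treatment in complete culture medium, quantified by luciferase-based luminescence.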

[9] = Cell Viability - HUV-EC-C (AID 542; active = well fitted curve in the direction sought with a large enough effect; an effect the other way counts as inactive or inconclusive;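 note: cells exposed to compound for 40 hours; % is set by controls: 0 for no effect and ±100 for the full control effect; nearly all actives have a fitted effect of over 35% in size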); details: HUV-EC-C endothelial cell viability, qHTS; series mostly up to 92.2 µM
How it was run: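 Decrease in cellular ATP, quantified by luciferase luminescence, reflects toxicity in normal human vascular endothelial HUV-EC-C cells given compound for 40 hr in complete culture medium. Values are AC50s from concentration-response curves.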

Cc1nc2ccc(Cl)cc2[nH]1
inactive: Potency [1] > 92 µM | Potency [2] > 92 µM | Potency [3] > 92 µM | Potency [4] > 92 µM | Potency [5] > 92 µM | outcome [6] | activity change, negative = cytotoxicity [7] -5.91% | Potency [8] | Potency [9]

CCOCCO
inactive: Potency [1] > 92 µM | Potency [2] > 92 µM | Potency [3] > 92 µM | Potency [4] > 92 µM | Potency [5] > 92 µM | outcome [6] | activity change, negative = cytotoxicity [7] -17.9% | Potency [8] | Potency [9]

C=C(C)C(=O)OCCCCCCCCCC
inactive: Potency [1] > 92 µM | Potency [2] > 92 µM | Potency [3] > 92 µM | Potency [4] > 92 µM | Potency [5] > 92 µM | outcome [6] | activity change, negative = cytotoxicity [7] 3.17% | Potency [8] | Potency [9]

CC(=O)c1ccccn1
inactive: Potency [1] > 92 µM | Potency [2] > 92 µM | Potency [3] > 92 µM | Potency [5] > 92 µM | outcome [6] | activity change, negative = cytotoxicity [7] -1.85% | Potency [8] | Potency [9]

O=[N+]([O-])c1ccccc1CCO
inactive: Potency [1] > 92 µM | Potency [2] > 92 µM | Potency [3] > 92 µM | Potency [4] > 92 µM | Potency [5] > 92 µM | outcome [6] | activity change, negative = cytotoxicity [7] -12.5% | Potency [8] | Potency [9]

Nc1cccc(S(=O)(=O)O)c1
inactive: Potency [1] > 92 µM | Potency [2] > 92 µM | Potency [3] > 92 µM | Potency [4] > 92 µM | Potency [5] > 92 µM | outcome [6] | activity change, negative = cytotoxicity [7] -6.89% | Potency [9]

CCCCOCCOCCOCCCC
inactive: Potency [1] > 92 µM | Potency [2] > 92 µM | Potency [3] > 92 µM | Potency [4] > 92 µM | Potency [5] > 92 µM | outcome [6] | activity change, negative = cytotoxicity [7] 3.3% | Potency [8] | Potency [9]

Cc1ccc2nc(-c3ccc(N)cc3)sc2c1S(=O)(=O)O
inactive: Potency [1] > 92 µM | Potency [2] > 92 µM | Potency [3] > 92 µM | Potency [4] > 92 µM | Potency [5] > 92 µM | outcome [6] | activity change, negative = cytotoxicity [7] 3.3% | Potency [8] | Potency [9]

CC(=O)Nc1ccc(C)cc1
inactive: Potency [1] > 92 µM | Potency [2] > 92 µM | Potency [3] > 92 µM | Potency [4] > 92 µM | Potency [5] > 92 µM | activity change, negative = cytotoxicity [7] -10.4% | Potency [8] | Potency [9]

CC(C)Cc1nccs1
inactive: Potency [1] > 92 µM | Potency [2] > 92 µM | Potency [3] > 92 µM | Potency [4] > 92 µM | Potency [5] > 92 µM | outcome [6] | activity change, negative = cytotoxicity [7] 2.65% | Potency [8] | Potency [9]

O=Cc1c(Cl)cccc1Cl
inactive: Potency [1] > 92 µM | Potency [2] > 92 µM | Potency [3] > 92 µM | Potency [4] > 92 µM | Potency [5] > 92 µM | outcome [6] | activity change, negative = cytotoxicity [7] -16.5% | Potency [9]

COc1cccc2sc(N)nc12
inactive: Potency [1] > 92 µM | Potency [2] > 92 µM | Potency [3] > 92 µM | Potency [4] > 92 µM | Potency [5] > 92 µM | outcome [6] | activity change, negative = cytotoxicity [7] -10.1% | Potency [8] | Potency [9]

Cc1c(N)cccc1N
inactive: Potency [1] > 92 µM | Potency [2] > 92 µM | Potency [3] > 92 µM | Potency [4] > 92 µM | Potency [5] > 92 µM | outcome [6] | activity change, negative = cytotoxicity [7] -3.84% | Potency [8] | Potency [9]

COC(=O)CS
inactive: Potency [1] > 92 µM | Potency [2] > 92 µM | Potency [3] > 92 µM | Potency [4] > 92 µM | Potency [5] > 92 µM | activity change, negative = cytotoxicity [7] -8.95% | Potency [8] | Potency [9]

CCOc1cc(OCC)c(C(C)=O)cc1OCC
inactive: Potency [1] > 92 µM | Potency [2] > 92 µM | Potency [3] > 92 µM | Potency [4] > 92 µM | Potency [5] > 92 µM | outcome [6] | activity change, negative = cytotoxicity [7] -7.23% | Potency [8] | Potency [9]

COc1cccc(N)c1
inactive: Potency [1] > 92 µM | Potency [2] > 92 µM | Potency [3] > 92 µM | Potency [4] > 92 µM | Potency [5] > 92 µM | outcome [6] | activity change, negative = cytotoxicity [7] -15.1% | Potency [8] | Potency [9]

CC1CCC2CC1C2(C)C (stereo not drawn)
inactive: Potency [1] > 92 µM | Potency [2] > 92 µM | Potency [3] > 92 µM | Potency [4] > 92 µM | Potency [5] > 92 µM | outcome [6] | activity change, negative = cytotoxicity [7] -4.47% | Potency [8] | Potency [9]

CC(C)(O)C(=O)O
inactive: Potency [1] > 92 µM | Potency [2] > 92 µM | Potency [3] > 92 µM | Potency [4] > 92 µM | Potency [5] > 92 µM | outcome [6] | activity change, negative = cytotoxicity [7] 4.75% | Potency [8] | Potency [9]

O=Cc1ccc(C(=O)O)cc1
inactive: Potency [1] > 92 µM | Potency [2] > 92 µM | Potency [3] > 92 µM | Potency [5] > 92 µM | outcome [6] | activity change, negative = cytotoxicity [7] -12.7% | Potency [8] | Potency [9]

O=C(O)c1ccccc1C(=O)O
inactive: Potency [1] > 92 µM | Potency [2] > 92 µM | Potency [3] > 92 µM | Potency [4] > 92 µM | Potency [5] > 92 µM | outcome [6] | activity change, negative = cytotoxicity [7] 1.25% | Potency [8] | Potency [9]

NCCCCCCN
inactive: Potency [1] > 92 µM | Potency [2] > 92 µM | Potency [3] > 92 µM | Potency [4] > 92 µM | Potency [5] > 92 µM | activity change, negative = cytotoxicity [7] -4.05% | Potency [8] | Potency [9]

CSCCC=O
inactive: Potency [1] > 92 µM | Potency [2] > 92 µM | Potency [3] > 92 µM | Potency [4] > 92 µM | Potency [5] > 92 µM | activity change, negative = cytotoxicity [7] -17.9% | Potency [8] | Potency [9]

COc1ccc(N)c(OC)c1
inactive: Potency [1] > 92 µM | Potency [2] > 92 µM | Potency [3] > 92 µM | Potency [4] > 92 µM | Potency [5] > 92 µM | outcome [6] | activity change, negative = cytotoxicity [7] -1.93% | Potency [8] | Potency [9]

C=Cc1ccccn1
inactive: Potency [1] > 92 µM | Potency [2] > 92 µM | Potency [3] > 92 µM | Potency [4] > 92 µM | Potency [5] > 92 µM | outcome [6] | activity change, negative = cytotoxicity [7] 5.72% | Potency [8] | Potency [9]
